This is an account of results in PubChem BioAssay AID449762 (Southern Research Specialized Biocontainment Screening …, 2010).

About 1,900 (0.58%) of roughly 330,000 compounds were called active. Not shown: some 4% with an inconclusive outcome. Cut-off read from the data, not from the text of the source: inconclusive = inhibition above about 70% without an active follow-up result; inactive = below that. Only a sample is shown. Measured potencies and affinities stand elsewhere.

The term inhibition denotes the relative decrease from the control value, in per cent.

This test is described as follows: M. tuberculosis growth inhibition, HTS (AID 449762).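 Note: bacterial growth assessed after seven days of incubation.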 Conditions: M. tuberculosis H37Rv growth inhibition, 7H9 media; at 25 µM; hits give high values.
As to `CCOC(=O)Cc1csc(NS(=O)(=O)Cc2ccccc2)n1`, the inhibition is -4.69% (inactive). For the compound `Cc1ccc2cccc(OCC(=O)NCCC3=CCCCC3)c2n1`, the inhibition was 37.1% (inactive). On to `Cc1ccc(C(=O)N/C(=C\c2cccs2)C(=O)N2CCN(C)CC2)cc1C`, for which the inhibition is 0.74% (inactive).

As to `CN1C(=O)[C@H]2[C@@H](/C=C/c3ccccc3)N3C(=O)CN(Cc4ccccn4)C(=O)[C@@]3(Cc3ccccc3)[C@H]2C1=O`, the inhibition is -6.69% (inactive). Take `COc1ccc2nc(C3CCCCC3)nc(C3CCCCC3)c2c1`: the inhibition was 0.84% (inactive). For the compound `COc1ccc(-c2nc(C3CCCCC3)c3cc(OC)ccc3n2)cc1`, the inhibition is 8.29% (inactive). Under `O=C(NCCC1=CCCCC1)C1CCN(S(=O)(=O)c2ccccc2C(F)(F)F)CC1` stands -3.46% (inactive); under `COCCOc1cc(NC(=O)c2ccccc2)c(Cl)cc1Cl`, 15% (inactive).

Regarding `CC(=O)c1cnc2c(-c3ccc(Cl)cc3)cnn2c1C`, the inhibition is -5.22% (inactive). `Nc1c(-c2ccc(Cl)cc2)cnc2c(-c3ccccc3)cnn12`: the inhibition was -2.52% (inactive).

Consider `COc1ccccc1NC(=O)CSc1nc2ccccc2c(=O)n1C`, for which the inhibition was 0.03% (inactive). For the compound `COc1ccc(-c2nn(-c3ccccc3)cc2CNC(=O)c2cccc([N+](=O)[O-])c2)cc1`, the inhibition was 8.99% (inactive). As to `c1cncc(-c2ccc3ncnc(NCc4cccs4)c3c2)c1`, the inhibition was 0.82% (inactive). The result for `CCOC(=O)N1CCN(CCC(=O)Nc2ccc(OC(F)(F)F)cc2)CC1` reads 18.8% (inactive); that for `Cc1cc2cc(CNC(=S)NC3CCCCC3)ccc2[nH]1`, 4.14% (inactive). As for `Cc1ccc(CNC(=O)NC2CCCCC2)cc1`, the inhibition is -3.64% (inactive). The result for `Cc1ccc(N2C(=O)N(CC(=O)Nc3ccc(C)cc3Cl)C(=O)C2C)cc1` (stereo not drawn) reads -3.9% (inactive); that for `Cc1ccc2cccc(N)c2n1`, 1.54% (inactive); that for `Cc1ccc2c(C)ccc(O)c2n1`, -1.61% (inactive).

As to `COc1ccc(CC(=O)N2CCC3(CC2)NCCc2[nH]cnc23)cc1`, the inhibition was 2.98% (inactive).

In the case of `O=C(c1ccoc1)N1CCCC(N2CCN(c3ccc(F)cc3)CC2)C1` (stereo not drawn), the inhibition is -11.5% (inactive). For `COc1ccccc1N1CCN(C2CCCN(C(=O)c3cccc(-c4ccco4)c3)C2)CC1` (stereo not drawn), the inhibition is 2.87% (inactive). As for `CCOc1ccc(C2OC(=O)Cc3cc(OC)c(OC)cc32)cc1` (stereo not drawn), the inhibition was -2.13% (inactive).

For `Cc1cccc(N2CCN(S(=O)(=O)c3cn(C)cn3)CC2)c1C`, the inhibition is -3.87% (inactive). Take `Nc1cc(Cl)ccc1Oc1ccccc1`: the inhibition is -2.47% (inactive). `Nc1cc(Cl)ccc1Oc1ccc(Cl)cc1`: the inhibition was 4.14% (inactive). Under `CN(CC(=O)Nc1ccc(F)c(F)c1F)c1ncnc2sccc12` stands 1.29% (inactive); under `O=C(CNC(=O)c1cnccn1)Nc1ccc(F)c(F)c1F`, -5.9% (inactive).

Turning to `COCCN(C(=O)/C=C/c1ccccc1)c1c(N)n(Cc2ccccc2)c(=O)[nH]c1=O`, the inhibition is -1.36% (inactive).

In the case of `O=CC1=C(N2CCOCC2)/C(=C\c2ccccc2)CC1`, the inhibition is -3.36% (inactive). Take `O=C(O)c1ccc(N/N=C/C2=C(N3CCOCC3)C(=C\c3ccccc3)/CC2)cc1`: the inhibition is 0.66% (inactive). Regarding `O=C(Cc1ccccc1)NNC1CC(=O)N(c2ccc(Br)cc2)C1=O` (stereo not drawn), the inhibition is 0.86% (inactive). Turning to `O=C(NNC1CC(=O)N(c2ccc(Br)cc2)C1=O)c1cccnc1` (stereo not drawn), the inhibition is 1.55% (inactive).

In the case of `Cc1nn(C(C)C(=O)NCCCN(Cc2ccccc2)C(C)C)c(=O)c2c1sc1ccccc12` (stereo not drawn), the inhibition was -3.36% (inactive). `C=CCC1c2cccc(C(=O)O)c2C(=O)N1c1cccc(C)c1` (stereo not drawn): the inhibition is 0.68% (inactive).

For the compound `Cc1cccc(Nc2nc(-c3ccc(O)cc3O)cs2)n1`, the inhibition is 6.03% (inactive). For `CCOC(=O)C1CCN(c2ncnc3c2cnn3-c2ccc(Cl)cc2)CC1`, the inhibition was 5.45% (inactive).

For `COc1ccc(-n2ncc3c(N4CCC(C(N)=O)CC4)ncnc32)cc1`, the inhibition was 2.74% (inactive). In the case of `O=C(c1cnn(Cc2ccccc2)c1)N1CCN(S(=O)(=O)/C=C/c2ccccc2)CC1`, the inhibition was 6.35% (inactive). As to `COCC(=O)Nc1sc2c(c1C(=O)OC)CCC(C)C2` (stereo not drawn), the inhibition is 9.87% (inactive).

Take `COC(=O)c1c(NC(=O)CN2CCOCC2)sc2c1CCC(C)C2` (stereo not drawn): the inhibition is 3.32% (inactive). With `COCC(=O)Nc1cccc(-c2ccc3nncn3n2)c1`, the inhibition is 0.62% (inactive). Take `CCCCCc1ccc(-c2cn(CC3CCCCC3)nn2)cc1`: the inhibition is 5.3% (inactive). Regarding `CCn1cc(C(=O)NC(=S)Nc2ccccc2Br)cn1`, the inhibition was -4.11% (inactive). With `CCn1c(C)nc2cc(C(=O)NNC(=O)Nc3cccc(Cl)c3)ccc21`, the inhibition is 2.59% (inactive). The result for `CCn1c(C)c(C)c2cc(C(=O)NC3CCCCCC3)ccc21` reads 0.46% (inactive).

Consider `COc1ccc(-c2cc(C(=O)N/N=C/c3cccnc3)c3ccccc3n2)cc1`, for which the inhibition was -8.58% (inactive).

For `CC(C)=CC(=O)N1CC[C@@H](N2CCN(c3ccccc3F)CC2)[C@H](O)C1`, the inhibition is -5.32% (inactive). On to `COc1ccccc1/C=N/Nc1cc(C)nc2ccc(C)cc12`, for which the inhibition is -11.1% (inactive). On to `COc1ccc(/C=N/Nc2nc(C)cc(-c3ccccc3)n2)c(OC)c1`, for which the inhibition is 7.29% (inactive). On to `CC(C)Oc1cccc(OCCN2C(=O)c3ccccc3C2=O)c1`, for which the inhibition is 7.3% (inactive). As for `NC(=S)NNc1ccnc2cc(Cl)ccc12`, the inhibition was 41.1% (inactive). For `NC(=S)NNC(=O)Nc1ccc(Cl)c(Cl)c1`, the inhibition is -11.5% (inactive). Take `CCOc1ccccc1N1CCN(CC(O)COCc2cccs2)CC1` (stereo not drawn): the inhibition was 7% (inactive).

In the case of `C=CCn1c(CCCOc2ccc(Cl)cc2Cl)nnc1SCC(=O)Nc1nccs1`, the inhibition is -6.64% (inactive). For the compound `O=C(O)/C=C/C(=O)N1CCN(Cc2ccc3c(c2)OCO3)CC1`, the inhibition was -4.14% (inactive). For the compound `O=C(/C=C/c1cccs1)N1CCN(Cc2ccc3c(c2)OCO3)CC1`, the inhibition was 49.9% (inactive).

As for `C=CCn1c(SCC(=O)N(CC)CC)nc(O)cc1=O`, the inhibition is 1.96% (inactive). For the compound `COc1cccc(/C=N/NC(=O)CNC(=O)/C=C\c2ccccc2)c1O`, the inhibition is 0.24% (inactive). Regarding `O=C(Nc1ccccc1Cl)c1ccc(Cl)cc1Cl`, the inhibition was 64.5% (inactive). Under `O=C(O)CN1C(=O)CSC1=S` stands 3.79% (inactive). Consider `O=C(O)CCCCCN1C(=O)CSC1=S`, for which the inhibition is -1.88% (inactive). In the case of `O=C(CN1CCN(Cc2ccccc2F)C1=O)NCC1CCCO1` (stereo not drawn), the inhibition is 1.03% (inactive).
